# Measurements as given in ChEMBL document CHEMBL2218924, “A broad activity screen in support of a chemogenomic map for kinase signalling research and drug discovery” (Biochem J, 2013).
# Key:
# [1] = molecular target: T1, Serine/threonine-protein kinase 17A (Homo sapiens) (UniProt Q9UEE5); conditions: at 1 µM
# T1 sequence (whole entry): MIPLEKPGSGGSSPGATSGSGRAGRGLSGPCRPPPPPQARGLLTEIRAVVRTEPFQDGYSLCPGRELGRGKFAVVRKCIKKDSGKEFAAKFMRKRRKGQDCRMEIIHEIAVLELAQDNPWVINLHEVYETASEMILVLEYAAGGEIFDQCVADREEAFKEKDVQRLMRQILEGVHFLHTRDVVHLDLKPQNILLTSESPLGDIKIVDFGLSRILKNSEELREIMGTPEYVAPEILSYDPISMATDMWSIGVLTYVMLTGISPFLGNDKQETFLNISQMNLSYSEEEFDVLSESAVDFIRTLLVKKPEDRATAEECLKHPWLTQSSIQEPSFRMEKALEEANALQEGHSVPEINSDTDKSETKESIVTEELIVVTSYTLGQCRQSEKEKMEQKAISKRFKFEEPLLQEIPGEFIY
# [2] = molecular target: T1, Serine/threonine-protein kinase 17A (Homo sapiens); conditions: at 10 µM
# [3] = molecular target: T2, Dual specificity tyrosine-phosphorylation-regulated kinase 2 (Homo sapiens) (UniProt Q92630); conditions: at 1 µM
# T2 sequence (whole entry): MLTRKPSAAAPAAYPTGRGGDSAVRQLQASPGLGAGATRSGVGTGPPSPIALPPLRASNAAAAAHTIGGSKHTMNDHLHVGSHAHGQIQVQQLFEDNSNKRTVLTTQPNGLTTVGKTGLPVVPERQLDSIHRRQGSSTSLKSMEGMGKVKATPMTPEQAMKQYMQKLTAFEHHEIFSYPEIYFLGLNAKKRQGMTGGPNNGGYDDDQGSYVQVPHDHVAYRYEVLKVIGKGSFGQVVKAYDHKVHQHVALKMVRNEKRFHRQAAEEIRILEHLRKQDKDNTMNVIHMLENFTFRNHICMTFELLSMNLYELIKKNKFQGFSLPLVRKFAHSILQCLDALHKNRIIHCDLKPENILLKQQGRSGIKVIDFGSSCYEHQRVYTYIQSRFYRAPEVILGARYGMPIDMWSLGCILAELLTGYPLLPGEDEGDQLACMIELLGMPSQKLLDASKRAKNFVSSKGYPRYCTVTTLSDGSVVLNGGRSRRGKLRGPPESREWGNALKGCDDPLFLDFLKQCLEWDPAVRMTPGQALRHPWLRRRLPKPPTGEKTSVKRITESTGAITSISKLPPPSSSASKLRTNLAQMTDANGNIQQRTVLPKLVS
# [4] = molecular target: T2, Dual specificity tyrosine-phosphorylation-regulated kinase 2 (Homo sapiens); conditions: at 10 µM
# [5] = molecular target: T3, Ephrin type-A receptor 3 (Homo sapiens) (UniProt P29320); conditions: at 1 µM
# T3 sequence (whole entry): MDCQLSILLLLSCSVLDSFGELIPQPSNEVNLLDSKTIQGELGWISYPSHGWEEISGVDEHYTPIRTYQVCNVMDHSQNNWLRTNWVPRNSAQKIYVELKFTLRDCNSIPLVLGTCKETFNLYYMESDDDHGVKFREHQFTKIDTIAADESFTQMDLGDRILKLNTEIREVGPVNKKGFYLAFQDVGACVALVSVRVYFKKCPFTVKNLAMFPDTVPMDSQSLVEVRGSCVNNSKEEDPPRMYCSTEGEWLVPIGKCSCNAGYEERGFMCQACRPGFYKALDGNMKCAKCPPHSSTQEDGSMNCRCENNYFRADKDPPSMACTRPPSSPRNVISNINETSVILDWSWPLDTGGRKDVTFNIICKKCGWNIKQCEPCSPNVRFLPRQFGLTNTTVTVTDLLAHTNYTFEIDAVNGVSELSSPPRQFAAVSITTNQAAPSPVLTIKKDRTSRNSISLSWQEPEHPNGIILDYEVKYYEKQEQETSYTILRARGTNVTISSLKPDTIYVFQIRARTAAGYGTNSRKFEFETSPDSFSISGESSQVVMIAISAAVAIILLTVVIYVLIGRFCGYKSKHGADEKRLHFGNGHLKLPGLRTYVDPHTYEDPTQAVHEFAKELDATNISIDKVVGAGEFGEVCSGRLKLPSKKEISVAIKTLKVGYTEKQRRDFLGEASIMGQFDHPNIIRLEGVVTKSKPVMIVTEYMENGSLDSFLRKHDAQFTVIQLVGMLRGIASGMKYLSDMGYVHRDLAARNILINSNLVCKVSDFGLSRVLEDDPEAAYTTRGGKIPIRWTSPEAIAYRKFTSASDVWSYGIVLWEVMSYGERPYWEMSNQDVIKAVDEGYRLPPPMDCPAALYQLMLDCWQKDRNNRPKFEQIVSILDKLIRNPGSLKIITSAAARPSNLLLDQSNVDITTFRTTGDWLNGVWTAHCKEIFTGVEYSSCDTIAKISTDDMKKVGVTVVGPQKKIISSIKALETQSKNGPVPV
# [6] = molecular target: Death-associated protein kinase 1 (Homo sapiens) (UniProt P53355); conditions: at 10 µM
# Death-associated protein kinase 1 (Homo sapiens), sequence (P53355 whole entry, looked up): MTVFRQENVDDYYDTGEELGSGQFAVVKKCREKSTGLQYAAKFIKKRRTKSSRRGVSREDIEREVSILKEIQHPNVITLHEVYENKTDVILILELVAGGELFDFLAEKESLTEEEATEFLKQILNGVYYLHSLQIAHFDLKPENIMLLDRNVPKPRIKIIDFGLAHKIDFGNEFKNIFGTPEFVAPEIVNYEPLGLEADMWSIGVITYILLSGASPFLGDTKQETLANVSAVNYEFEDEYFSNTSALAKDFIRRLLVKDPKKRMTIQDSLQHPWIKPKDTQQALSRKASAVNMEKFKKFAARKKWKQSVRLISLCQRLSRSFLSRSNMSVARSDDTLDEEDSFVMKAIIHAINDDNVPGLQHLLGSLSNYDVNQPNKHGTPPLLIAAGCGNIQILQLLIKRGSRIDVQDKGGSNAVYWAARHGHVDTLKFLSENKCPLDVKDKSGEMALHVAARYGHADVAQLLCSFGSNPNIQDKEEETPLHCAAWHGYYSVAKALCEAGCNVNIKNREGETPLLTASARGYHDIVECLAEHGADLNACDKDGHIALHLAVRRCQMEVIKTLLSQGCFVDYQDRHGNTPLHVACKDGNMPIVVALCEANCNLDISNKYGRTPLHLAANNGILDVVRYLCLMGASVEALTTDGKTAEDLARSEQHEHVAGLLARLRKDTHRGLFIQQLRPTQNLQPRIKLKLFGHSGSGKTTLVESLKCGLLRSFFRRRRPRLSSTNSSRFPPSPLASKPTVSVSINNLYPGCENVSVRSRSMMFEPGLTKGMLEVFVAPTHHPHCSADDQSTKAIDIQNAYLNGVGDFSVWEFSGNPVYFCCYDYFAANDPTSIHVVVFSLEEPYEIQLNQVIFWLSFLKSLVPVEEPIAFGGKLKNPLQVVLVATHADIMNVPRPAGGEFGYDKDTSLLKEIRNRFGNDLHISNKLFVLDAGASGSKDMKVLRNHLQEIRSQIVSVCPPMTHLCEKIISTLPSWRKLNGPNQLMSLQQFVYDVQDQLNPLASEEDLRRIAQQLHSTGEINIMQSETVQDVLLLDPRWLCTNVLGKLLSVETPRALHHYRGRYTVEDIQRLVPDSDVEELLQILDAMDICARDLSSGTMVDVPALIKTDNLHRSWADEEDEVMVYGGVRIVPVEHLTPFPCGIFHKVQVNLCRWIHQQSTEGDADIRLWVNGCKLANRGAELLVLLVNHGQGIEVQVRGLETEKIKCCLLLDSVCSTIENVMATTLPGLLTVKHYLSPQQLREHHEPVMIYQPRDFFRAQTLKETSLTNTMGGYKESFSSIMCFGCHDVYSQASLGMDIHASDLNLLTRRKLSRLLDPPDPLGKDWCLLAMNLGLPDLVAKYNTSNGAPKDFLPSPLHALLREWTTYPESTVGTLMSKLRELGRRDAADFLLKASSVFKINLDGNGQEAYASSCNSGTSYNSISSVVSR
# [7] = molecular target: Death-associated protein kinase 2 (Homo sapiens) (UniProt Q9UIK4); conditions: at 1 µM
# Death-associated protein kinase 2 (Homo sapiens), sequence (Q9UIK4 whole entry, looked up): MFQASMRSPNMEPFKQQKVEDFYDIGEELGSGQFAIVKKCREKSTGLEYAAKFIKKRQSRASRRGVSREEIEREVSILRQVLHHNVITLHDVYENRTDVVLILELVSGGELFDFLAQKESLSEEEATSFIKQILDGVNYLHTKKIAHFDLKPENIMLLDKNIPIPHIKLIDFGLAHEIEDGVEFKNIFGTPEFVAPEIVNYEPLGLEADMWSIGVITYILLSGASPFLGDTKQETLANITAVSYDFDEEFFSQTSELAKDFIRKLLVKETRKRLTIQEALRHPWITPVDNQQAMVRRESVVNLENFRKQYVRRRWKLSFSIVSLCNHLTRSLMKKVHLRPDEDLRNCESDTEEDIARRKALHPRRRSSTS
# [8] = molecular target: Death-associated protein kinase 2 (Homo sapiens) (UniProt Q9UIK4); conditions: at 10 µM
# [9] = molecular target: T4, Serine/threonine-protein kinase DCLK2 (Homo sapiens) (UniProt Q8N568); conditions: at 1 µM
# T4 sequence (whole entry): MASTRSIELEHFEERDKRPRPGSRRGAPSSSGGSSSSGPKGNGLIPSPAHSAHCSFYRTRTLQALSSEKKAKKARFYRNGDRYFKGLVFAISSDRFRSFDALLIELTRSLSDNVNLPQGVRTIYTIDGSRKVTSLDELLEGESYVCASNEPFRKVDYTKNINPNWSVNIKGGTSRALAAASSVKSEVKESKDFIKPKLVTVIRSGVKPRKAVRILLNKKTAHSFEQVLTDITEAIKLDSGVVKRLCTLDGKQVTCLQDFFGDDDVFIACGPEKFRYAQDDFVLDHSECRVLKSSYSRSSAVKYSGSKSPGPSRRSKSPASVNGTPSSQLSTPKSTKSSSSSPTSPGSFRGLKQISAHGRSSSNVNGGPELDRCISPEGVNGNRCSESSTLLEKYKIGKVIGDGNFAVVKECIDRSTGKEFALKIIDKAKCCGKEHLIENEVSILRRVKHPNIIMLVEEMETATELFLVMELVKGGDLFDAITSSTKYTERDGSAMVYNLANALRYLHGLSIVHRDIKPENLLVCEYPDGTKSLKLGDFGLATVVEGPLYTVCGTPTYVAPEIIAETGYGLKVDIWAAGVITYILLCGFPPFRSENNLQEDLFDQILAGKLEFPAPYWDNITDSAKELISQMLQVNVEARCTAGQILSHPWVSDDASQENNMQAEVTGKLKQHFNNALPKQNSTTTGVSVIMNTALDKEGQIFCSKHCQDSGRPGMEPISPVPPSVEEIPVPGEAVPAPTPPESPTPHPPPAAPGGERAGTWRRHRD
# [10] = molecular target: T4, Serine/threonine-protein kinase DCLK2 (Homo sapiens); conditions: at 10 µM
# [11] = molecular target: T5, Discoidin domain-containing receptor 2 (Homo sapiens) (UniProt Q16832); conditions: at 1 µM
# T5 sequence (whole entry): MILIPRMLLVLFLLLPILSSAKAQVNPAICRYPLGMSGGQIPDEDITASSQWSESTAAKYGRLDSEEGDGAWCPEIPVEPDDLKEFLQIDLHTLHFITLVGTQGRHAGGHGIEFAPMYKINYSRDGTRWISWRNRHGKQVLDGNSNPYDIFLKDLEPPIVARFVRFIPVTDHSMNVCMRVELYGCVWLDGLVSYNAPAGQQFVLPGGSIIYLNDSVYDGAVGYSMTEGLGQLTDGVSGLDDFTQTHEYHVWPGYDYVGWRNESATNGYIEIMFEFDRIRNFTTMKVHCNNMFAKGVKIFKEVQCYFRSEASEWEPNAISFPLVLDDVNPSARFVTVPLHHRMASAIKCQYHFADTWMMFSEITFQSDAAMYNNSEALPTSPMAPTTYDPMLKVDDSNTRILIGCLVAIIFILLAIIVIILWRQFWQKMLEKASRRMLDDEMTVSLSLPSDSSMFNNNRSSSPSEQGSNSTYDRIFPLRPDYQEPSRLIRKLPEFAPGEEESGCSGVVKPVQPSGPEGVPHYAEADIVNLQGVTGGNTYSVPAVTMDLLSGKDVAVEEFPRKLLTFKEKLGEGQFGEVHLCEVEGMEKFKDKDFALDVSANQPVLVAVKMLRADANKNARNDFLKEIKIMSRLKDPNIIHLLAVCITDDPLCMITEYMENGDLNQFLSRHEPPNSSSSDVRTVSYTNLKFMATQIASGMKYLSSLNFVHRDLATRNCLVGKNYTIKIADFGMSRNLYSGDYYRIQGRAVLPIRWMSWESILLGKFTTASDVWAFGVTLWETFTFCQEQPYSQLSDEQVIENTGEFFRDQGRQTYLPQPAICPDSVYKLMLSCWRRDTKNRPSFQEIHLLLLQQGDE
# [12] = molecular target: T5, Discoidin domain-containing receptor 2 (Homo sapiens); conditions: at 10 µM
# [13] = molecular target: T6, Myotonin-protein kinase (Homo sapiens) (UniProt Q09013); conditions: at 1 µM
# T6 sequence (whole entry): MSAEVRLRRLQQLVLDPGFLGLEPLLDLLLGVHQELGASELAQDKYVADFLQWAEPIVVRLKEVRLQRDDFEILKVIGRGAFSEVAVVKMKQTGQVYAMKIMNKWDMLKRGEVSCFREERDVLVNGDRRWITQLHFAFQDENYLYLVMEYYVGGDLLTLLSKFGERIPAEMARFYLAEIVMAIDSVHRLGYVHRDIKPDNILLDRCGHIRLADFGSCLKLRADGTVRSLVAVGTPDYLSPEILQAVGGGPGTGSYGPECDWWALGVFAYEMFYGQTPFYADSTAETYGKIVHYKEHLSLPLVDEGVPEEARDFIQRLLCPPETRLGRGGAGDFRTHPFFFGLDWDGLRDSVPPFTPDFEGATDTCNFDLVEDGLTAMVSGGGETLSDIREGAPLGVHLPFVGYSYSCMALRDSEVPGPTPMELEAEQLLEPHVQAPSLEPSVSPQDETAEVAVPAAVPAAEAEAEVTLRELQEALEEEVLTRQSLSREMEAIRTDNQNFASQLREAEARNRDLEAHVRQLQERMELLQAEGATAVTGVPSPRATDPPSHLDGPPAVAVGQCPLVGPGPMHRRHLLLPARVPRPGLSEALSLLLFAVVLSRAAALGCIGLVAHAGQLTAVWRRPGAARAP
# [14] = molecular target: T6, Myotonin-protein kinase (Homo sapiens); conditions: at 10 µM
# [15] = molecular target: T7, Ephrin type-A receptor 1 (Homo sapiens) (UniProt P21709); conditions: at 1 µM
# T7 sequence (whole entry): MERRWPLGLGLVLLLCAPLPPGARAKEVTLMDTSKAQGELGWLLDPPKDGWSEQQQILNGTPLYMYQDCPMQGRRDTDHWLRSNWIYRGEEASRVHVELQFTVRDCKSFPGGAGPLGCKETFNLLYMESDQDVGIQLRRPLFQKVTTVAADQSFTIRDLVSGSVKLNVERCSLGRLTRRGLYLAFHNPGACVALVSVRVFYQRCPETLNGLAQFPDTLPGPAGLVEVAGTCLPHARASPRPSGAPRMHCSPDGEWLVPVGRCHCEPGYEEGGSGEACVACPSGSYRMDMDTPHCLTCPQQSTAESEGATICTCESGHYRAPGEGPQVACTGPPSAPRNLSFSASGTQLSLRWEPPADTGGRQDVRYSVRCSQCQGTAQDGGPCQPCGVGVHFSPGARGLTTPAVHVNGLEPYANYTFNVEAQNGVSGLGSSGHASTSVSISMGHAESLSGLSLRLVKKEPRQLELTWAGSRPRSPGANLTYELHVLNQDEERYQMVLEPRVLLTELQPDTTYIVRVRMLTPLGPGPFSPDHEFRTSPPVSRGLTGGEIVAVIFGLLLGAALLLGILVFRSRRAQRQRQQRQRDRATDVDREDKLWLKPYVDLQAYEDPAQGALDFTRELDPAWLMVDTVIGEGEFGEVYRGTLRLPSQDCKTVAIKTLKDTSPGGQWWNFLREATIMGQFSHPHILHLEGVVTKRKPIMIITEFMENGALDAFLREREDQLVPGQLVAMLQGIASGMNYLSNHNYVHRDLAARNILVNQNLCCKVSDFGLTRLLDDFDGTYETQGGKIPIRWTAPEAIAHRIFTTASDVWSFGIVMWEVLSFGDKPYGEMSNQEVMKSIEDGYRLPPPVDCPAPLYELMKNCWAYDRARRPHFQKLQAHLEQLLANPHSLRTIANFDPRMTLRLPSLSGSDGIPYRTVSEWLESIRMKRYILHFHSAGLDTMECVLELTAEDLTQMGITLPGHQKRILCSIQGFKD
# [16] = molecular target: T7, Ephrin type-A receptor 1 (Homo sapiens); conditions: at 10 µM
# [17] = molecular target: Ephrin type-A receptor 2 (Homo sapiens) (UniProt P29317); conditions: at 1 µM
# Ephrin type-A receptor 2 (Homo sapiens), sequence (P29317 whole entry): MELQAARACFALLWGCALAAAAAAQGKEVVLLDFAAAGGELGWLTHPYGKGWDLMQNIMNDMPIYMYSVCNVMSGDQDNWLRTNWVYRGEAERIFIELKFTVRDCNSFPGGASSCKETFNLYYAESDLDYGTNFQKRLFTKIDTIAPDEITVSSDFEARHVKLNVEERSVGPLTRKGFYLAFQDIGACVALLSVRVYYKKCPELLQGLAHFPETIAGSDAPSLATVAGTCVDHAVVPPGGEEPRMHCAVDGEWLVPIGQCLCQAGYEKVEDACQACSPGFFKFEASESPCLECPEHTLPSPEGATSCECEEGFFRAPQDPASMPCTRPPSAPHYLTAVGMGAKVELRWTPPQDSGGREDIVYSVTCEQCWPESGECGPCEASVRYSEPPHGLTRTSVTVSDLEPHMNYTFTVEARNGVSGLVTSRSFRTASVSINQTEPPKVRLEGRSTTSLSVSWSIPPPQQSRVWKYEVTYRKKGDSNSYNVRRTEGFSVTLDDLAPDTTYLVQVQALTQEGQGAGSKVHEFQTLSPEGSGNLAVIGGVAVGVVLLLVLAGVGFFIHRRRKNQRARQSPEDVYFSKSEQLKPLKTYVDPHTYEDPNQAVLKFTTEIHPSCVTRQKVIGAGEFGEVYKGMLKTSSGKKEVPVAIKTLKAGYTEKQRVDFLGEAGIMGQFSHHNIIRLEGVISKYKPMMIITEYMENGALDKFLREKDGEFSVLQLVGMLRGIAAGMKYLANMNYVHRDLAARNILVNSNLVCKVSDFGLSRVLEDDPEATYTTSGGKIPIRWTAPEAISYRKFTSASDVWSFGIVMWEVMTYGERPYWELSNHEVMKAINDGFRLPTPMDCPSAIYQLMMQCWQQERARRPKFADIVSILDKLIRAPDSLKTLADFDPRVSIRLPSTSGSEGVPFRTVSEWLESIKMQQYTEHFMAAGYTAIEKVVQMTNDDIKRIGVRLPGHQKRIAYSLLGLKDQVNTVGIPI
# [18] = molecular target: Ephrin type-A receptor 2 (Homo sapiens) (UniProt P29317); conditions: at 10 µM
SMILES,residual activity [1],residual activity [2],residual activity [3],residual activity [4],residual activity [5],residual activity [6],residual activity [7],residual activity [8],residual activity [9],residual activity [10],residual activity [11],residual activity [12],residual activity [13],residual activity [14],residual activity [15],residual activity [16],residual activity [17],residual activity [18]
N#CCCc1ccc2c(c1)-c1[nH]c3ccc([N+](=O)[O-])cc3c1CC(=O)N2,11%,3%,28%,12%,77%,–,–,–,–,–,–,–,–,–,–,–,–,–
CC(C)n1cnc2/c(=N/c3cccc(Cl)c3)nc(NCCO)[nH]c21,–,83%,95%,69%,82%,94%,104%,98%,103%,94%,94%,93%,124%,74%,86%,42%,82%,65%
Nc1nc(Nc2ccc(S(N)(=O)=O)cc2)nn1C(=S)Nc1c(F)cccc1F,1%,4%,49%,-1%,65%,–,84%,43%,13%,2%,74%,28%,122%,31%,1%,3%,13%,-2%
Oc1c2ccccc2c2c3c(cccc13)N=N2,6%,2%,4%,-5%,75%,68%,87%,43%,116%,51%,93%,92%,–,68%,67%,42%,88%,60%
O=C1NC(=O)c2cc(Nc3ccc(F)cc3)c(Nc3ccc(F)cc3)cc21,105%,64%,105%,101%,104%,76%,77%,84%,76%,89%,92%,51%,125%,129%,69%,52%,100%,80%
